{
  "source": "PubChem BioAssay (NCATS)",
  "note": "Results filed as inconclusive are left out. Values without a mark were called inactive. Activity calls are given as the source filed them. The call rests on the fitted dose curve; in most records, active means well fitted cell-killing curve with a large enough effect; inconclusive means small, poorly fitted or top-dose-only effect; inactive means no such curve, though single readings can be large or run the other way. Potency means the concentration at half of the fitted maximal effect.",
  "data": [
    {"assay": "Quantitative High-Throughput drug screen in 47 multiple myeloma cell lines against the NCATS MIPE library collection: NCIH929_DSMZ cell viability assay (AID 1918978); further: nearly all actives have a fitted effect of over 35% in size", "conditions": "NCI-H929 myeloma viability, CellTiter-Glo ATP, 48 h; series mostly up to 45.8 µM; viability, % of control: at the top concentration", "from_the_text": "PI: Beverly A. Mock Ph.D.\nLaboratory of Cancer Biology and Genetics,\nCenter for Cancer Research, National Cancer Institute,\nNational Institute of Health, Bethesda, Maryland\nDrug resistance and disease progression are common in multiple myeloma (MM) patients, underscoring the need for new therapeutic combinations. […] We hypothesized that effective combinations would reduce MYC expression and enhance p16 activity. […] These preclinical data identify potentially useful drug combinations for evaluation in drug-resistant MM and reveal potential mechanisms of combined drug sensitivity.\nDescribed herein is the primary MIPE qHTS used to cherrypick compounds. Validated compounds were then further tested for potential synergistic activiy.\n[1] Peat TJ, Gaikwad SM, Dubois W, Gyabaah-Kessie N, Zhang S, Gorjifard S, Phyo Z, Andres M, Hughitt VK, Simpson RM, Miller MA, Girvin AT, Taylor A, Williams D, D'Antonio N, Zhang Y, Rajagopalan A, Flietner E, Wilson K, Zhang X, Shinn P, Klumpp-Thomas C, McKnight C, Itkin Z, Chen L, Kazandijian D, Zhang J, Michalowski AM, Simmons JK, Keats J, Thomas CJ, Mock BA. Drug combinations identified by high-throughput screening promote cell cycle transition and upregulate Smad pathways in myeloma. Cancer Lett. 2023 Aug 1;568:216284. doi: 10.1016/j.canlet.2023.216284. Epub 2023 Jun 24. PMID: 37356470; PMCID: PMC10408729.\nSEQUENCE No. (e.g., 1, 2, 3, etc.); […] (e.g., Cells, Incubation, Reagent, etc.); VALUE and DESCRIPTION.\n1; Cells; 5 uL; white, solid bottom 1536-well Greiner assay plate.\n2; Compounds; 23 nL; Kalypsis pin tool (Wako USA) equipped with a 1536-well pin head to transfer to the assay plates.\n3; Incubation; 48 hours; 37C incubation.\n4; Reagent;5uL; CellTiter Glo (Promega).\n5; Detector; 425V; Luminescence; Viewlux PerkinElmer.\nNOTES (numbers refer to Sequence numbers above)\n1. The cell-based screening methods employed in this study were like those previously published. Briefly, the corresponding myeloma cell lines were screened in 1,536-well plates with 500 cells, 5-uL per well for inhibition of cell viability (assessed by measuring ATP levels with CellTiterGlo).\n2. NCATS MIPE 4.0 library of approved and investigational drugs were added using the Kalypsis pin tool. Wells treated with DMSO only for 100% viability and media only for 0% viability were used as controls.\n3. The assay plates were covered and incubated for 48 hours in a 37C, 5% CO2 incubator with controlled humidity.\n4. After 48 hours, CellTilter-GloTM luminescent substrate mix (Promega) reagent was added to the assay plate and plates we incubated for 5 min at room temperature.\n5. Signal was measured as median relative luminescence units on a ViewLux (PerkinElmer) multiplate reader.\n[1] Heske CM, Davis MI, Baumgart JT, Wilson K, Gormally MV, Chen L, Zhang X, Ceribelli M, Duveau DY, Guha R, Ferrer M, Arnaldez FI, Ji J, Tran HL, Zhang Y, Mendoza A, Helman LJ, Thomas CJ. Matrix Screen Identifies Synergistic Combination of PARP Inhibitors and Nicotinamide Phosphoribosyltransferase (NAMPT) Inhibitors in Ewing Sarcoma. Clin Cancer Res. 2017 Dec 1;23(23):7301-7311. doi: 10.1158/1078-0432.CCR-17-1121. Epub 2017 Sep 12. PMID: 28899971; PMCID: PMC6636827.", "units": {"viability, % of control": "%"}, "values": [
      {"smiles": "CC1=C2C[C@@H]3[C@@H](CC=C4C[C@@H](O)CC[C@@]43C)[C@@H]2CC[C@]12O[C@H]1C[C@H](C)CN[C@H]1[C@H]2C", "viability, % of control": 118},
      {"smiles": "CN(C)[C@@H]1C(=O)C(C(N)=O)=C(O)[C@@]2(O)C(=O)C3=C(O)c4c(O)cccc4[C@@](C)(O)[C@H]3C[C@@H]12", "viability, % of control": 117},
      {"smiles": "C[C@@H]1[C@@H](C(=O)C[C@H]2O[C@@H]3O[C@]4(C)CC[C@@H]5[C@H](C)CC[C@@H]([C@H]2C)[C@@]35OO4)O[C@@H]2O[C@]3(C)CC[C@H]4[C@H](C)CC[C@@H]1[C@@]24OO3", "Potency": "132 nM (active)"},
      {"smiles": "C#CCN(C)[C@H](C)Cc1ccccc1", "viability, % of control": 75},
      {"smiles": "COc1ccc(C(CN(C)C)C2(O)CCCCC2)cc1", "note": "(stereo unspecified)", "viability, % of control": 87.7},
      {"smiles": "O=C1CC[C@@]2(O)[C@H]3Cc4ccc(O)c5c4[C@@]2(CCN3CC2CC2)[C@H]1O5", "viability, % of control": 112},
      {"smiles": "Cc1cc(SCc2sc(-c3ccc(C(F)(F)F)c(F)c3)nc2C)ccc1OCC(=O)O", "Potency": "20900 nM (active)"},
      {"smiles": "COC[C@@H](NC(C)=O)C(=O)NCc1ccccc1", "viability, % of control": 112},
      {"smiles": "C[C@@H]1[C@@H](CC(C[C@H]2O[C@@H]3O[C@]4(C)CC[C@@H]5[C@H](C)CC[C@@H]([C@H]2C)[C@@]35OO4)C[S+](=O)([O-])c2ccc(COC(=O)N(C)C)cc2)O[C@@H]2O[C@]3(C)CC[C@H]4[C@H](C)CC[C@@H]1[C@@]24OO3", "note": "(stereo partly specified)", "Potency": "83.3 nM (active)"},
      {"smiles": "CCCC(C)(COC(N)=O)COC(=O)NC(C)C", "note": "(stereo unspecified)", "viability, % of control": 109},
      {"smiles": "CC(C)CC(N(C)C)C1(c2ccc(Cl)cc2)CCC1", "note": "(stereo unspecified)", "viability, % of control": 89.5},
      {"smiles": "Cn1cc(C2=C(c3cn(C4CCN(Cc5ccccn5)CC4)c4ccccc34)C(=O)NC2=O)c2ccccc21", "Potency": "5900 nM (active)"},
      {"smiles": "Cc1cccc(C)c1NC(=O)CN1CCCC1=O", "viability, % of control": 105},
      {"smiles": "C=C(C)[C@H]1Cc2c(ccc3c2O[C@@H]2COc4cc(OC)c(OC)cc4[C@@H]2C3=O)O1", "Potency": "1870 nM (active)"},
      {"smiles": "CN(C)CCc1ccc(O)cc1", "viability, % of control": 98.7},
      {"smiles": "Cc1sc2c(c1C)C(c1ccc(Cl)cc1)=N[C@@H](CC(=O)OC(C)(C)C)c1nnc(C)n1-2", "Potency": "148 nM (active)"},
      {"smiles": "CC(O)(CS(=O)(=O)c1ccc(F)cc1)C(=O)Nc1ccc(C#N)c(C(F)(F)F)c1", "note": "(stereo unspecified)", "Potency": "187 nM (active)"},
      {"smiles": "N[C@@H](Cc1ccc(N(CCCl)CCCl)cc1)C(=O)O", "Potency": "3320 nM (active)"},
      {"smiles": "Fc1ccc(C(OCCN2CCN(CCCc3ccccc3)CC2)c2ccc(F)cc2)cc1", "Potency": "13200 nM (active)"},
      {"smiles": "CN1CCN(C(=O)O[C@H]2c3nccnc3C(=O)N2c2ccc(Cl)cn2)CC1", "viability, % of control": 120},
      {"smiles": "COC1(CS(=O)c2ccccc2)CCN(CCc2c[nH]c3ccc(F)cc23)CC1", "note": "(stereo unspecified)", "viability, % of control": 81.4},
      {"smiles": "O=P1(NCCCl)OCCCN1CCCl", "note": "(stereo unspecified)", "viability, % of control": 87.5},
      {"smiles": "Cn1c(CCCC(=O)O)nc2cc(N(CCCl)CCCl)ccc21", "Potency": "13200 nM (active)"},
      {"smiles": "CNC(=O)c1ccc(N2C(=S)N(c3ccc(C#N)c(C(F)(F)F)c3)C(=O)C23CCC3)cc1F", "Potency": "1320 nM (active)"},
      {"smiles": "COC[C@H]1OC(=O)c2coc3c2[C@@]1(C)C1=C(C3=O)C2CCC(=O)[C@@]2(C)C[C@H]1OC(C)=O", "note": "(stereo partly specified)", "Potency": "469 nM (active)"},
      {"smiles": "C[C@@H]1O[C@@H](O[C@H]2C[C@@H](O)[C@]3(CO)[C@H]4[C@H](O)C[C@]5(C)[C@@H](C6=CC(=O)OC6)CC[C@]5(O)[C@@H]4CC[C@]3(O)C2)[C@H](O)[C@H](O)[C@H]1O", "Potency": "59 nM (active)"},
      {"smiles": "COc1ccc(C(=O)c2c(C)n(CCN3CCOCC3)c3ccccc23)cc1", "viability, % of control": 118},
      {"smiles": "COc1ccc2c(c1OC)CN1CCc3cc4c(cc3C1C2)OCO4", "note": "(stereo unspecified)", "viability, % of control": 106},
      {"smiles": "NCC1(CC(=O)O)CCCCC1", "viability, % of control": 103},
      {"smiles": "CNCC(O)c1ccc(O)cc1", "note": "(stereo unspecified)", "viability, % of control": 96.2},
      {"smiles": "CN(C)CCN(C)CCc1ccc(Cl)c(Cl)c1", "viability, % of control": 122}
    ]}
  ]
}
